Wnt bcat act = activators of Wnt/beta-catenin signaling; Wnt/beta-catenin reporter cell assay, activator, plate reader; activation, % at 9.35 µM; actives 1.2% (n = 300,000); in the data active = activation above about 30%, passing the limit was not always enough; inconclusive = no clear call, values can overlap the other calls;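 note: 0% = neutral control wells and 100% = positive control wells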
MITF TRPM1 HTS = increases MITF-driven TRPM1 promoter luciferase signal; SK-MEL-5 TRPM1-promoter luciferase, 24 h; % of positive control, neutral wells = 0; activation, % at 12.5 µM; actives 0.75% (n = 300,000); AID 588334;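 active = mean activation of at least 80% with every replicate also reaching 80%; inconclusive = mean reaches 80% but some replicate falls short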;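 note: 0% = neutral control wells and 100% = parthenolide positive control wells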
SMARCA2 activ = increases SMARCA2 function in MMTV reporter cells | MG213 cells, MMTV-luciferase reporter, dexamethasone, overnight | activation, % at 9.1 µM | actives 1% (n = 370,000) | AID 652017; in the data active = activation above about 7.8%;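 note: 0% = vehicle wells and 100% = reference activator wells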
MLL AF4-AF9 inh = blocks AF4 peptide binding to human AF9. inhibition, % at 10 µM. actives 0.47% (n = 350,000). AlphaScreen, biotin-AF4 peptide binding to FLAG-AF9. P42568. AID 651704;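 active = every replicate reaching a set inhibition limit, whatever the replicate mean, cut at about 25% in these data; inconclusive = mean inhibition reaches that limit but some replicates miss it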;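 note: 0% = plate neutral control median and 100% = total signal loss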
Target sequence (P42568 whole entry, looked up): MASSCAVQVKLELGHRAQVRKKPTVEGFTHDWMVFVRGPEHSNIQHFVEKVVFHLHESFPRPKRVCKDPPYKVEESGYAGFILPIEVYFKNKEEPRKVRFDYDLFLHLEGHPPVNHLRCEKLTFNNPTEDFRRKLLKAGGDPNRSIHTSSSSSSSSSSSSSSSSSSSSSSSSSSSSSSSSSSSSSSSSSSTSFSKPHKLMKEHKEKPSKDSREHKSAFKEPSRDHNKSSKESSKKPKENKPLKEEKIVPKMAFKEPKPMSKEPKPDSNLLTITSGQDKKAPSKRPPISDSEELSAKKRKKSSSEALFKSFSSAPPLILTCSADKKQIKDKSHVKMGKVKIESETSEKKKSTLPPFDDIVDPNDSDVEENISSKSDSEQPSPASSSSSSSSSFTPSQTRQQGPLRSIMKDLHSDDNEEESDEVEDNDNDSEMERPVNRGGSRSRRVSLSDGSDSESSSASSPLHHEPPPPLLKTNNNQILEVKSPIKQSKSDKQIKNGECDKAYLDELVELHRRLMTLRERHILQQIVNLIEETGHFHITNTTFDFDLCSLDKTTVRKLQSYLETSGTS
FGF22 binding = FGF22 (human) thermal shift binding | actives 1.5% (n = 340,000) | AID 651658 | Q9HCT0 | activity (Tm shift, normalised), % at 9.99 µM | recombinant FGF22 thermal shift, SYPRO orange fluorescence; percent of sucrose octasulfate shift, DMSO zero;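 active = mean Tm shift, scaled 0 neutral to 100 positive control, at about 1.3% or above, every replicate too, limit read from the data; inconclusive = no clear call, values can overlap the other calls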
esBAF inh = inhibitors of esBAF chromatin remodeling in mouse ES cells; Bmi1-luciferase knock-in reporter, 24 h; 100% = twice the neutral-well signal; reporter increase, % at 12.5 µM; actives 2% (n = 350,000); in the data active = activation above about 40%; inconclusive = no clear call, values can overlap the other calls;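 note: 0% = median of the plate's neutral control wells and 100% = double that signal; a rise in the Bmi1 reporter signal indicates esBAF inhibition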
SMARCA2 act conf = confirmation of SMARCA2 (BRM) function activators; activation, % at 9.1 µM; actives 30% (n = 3,500); MG213 cells, MMTV-luciferase with dexamethasone, luminescence, overnight; MG213 cells expressing E1A, Rb sequestered; DMSO wells 0%, reference activator 100%; shares compounds with SMARCA2 activ;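 active = activation above its plate's cutoff, the mean activation of tested wells plus 3 SD, cut at about 7.9% in these data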
GAL4-VP16 Luc = activates GAL4-VP16 luciferase, flagging SMARCA2 activator hits; shares compounds with SMARCA2 activ; HEK293 GAL4-VP16 pG5luc reporter, luciferase luminescence; scaled: DMSO wells 0%, SAHA wells 100%; activation, % at 9.1 µM; actives 41% (n = 3,500); AID 686939;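 active = activation above the solvent-only control well mean plus 3 SD, averaged across control plates, cut at about 5.2% in these data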
Starred values were filed as active, the others as inactive; ? = inconclusive; · = no result given. Only some compounds are listed: those with a hit (about 4.3% of all), similar ones and a draw of the others.

SMILES	Wnt bcat act	MITF TRPM1 HTS	SMARCA2 activ	MLL AF4-AF9 inh	FGF22 binding	esBAF inh	SMARCA2 act conf	GAL4-VP16 Luc
O=[N+]([O-])c1cccnc1NCCc1c[nH]c2ccccc12	30	64	8.8*	-1	0	?	13*	8.4*
C[C@@H]1CN([C@@H](C)CO)C(=O)c2cc(-c3cccc(C(=O)N(C)C)c3)cnc2O[C@H]1CN(C)S(=O)(=O)c1ccccc1	·	·	·	-1	0	4	·	·
O=C(NN=Cc1ccc2c(c1)OCO2)c1ccccc1	63*	67	11*	1	0	8	8.7*	8.4*
C/C(=N/NC(=O)CNC(=O)c1cccnc1)c1ccc(Cl)cc1	-2	1	-3	-2	0	2	·	·
Cc1ncc(C(O)c2ccc(N(C)C)cc2)n1Cc1ccccc1 (stereo not drawn)	0	·	-4	9	0	1	·	·
C=CCn1c(-c2cccc(S(=O)(=O)N3CCOCC3)c2)n[nH]c1=S	-1	0	-2	-12	0	1	·	·
O=C(Nc1ccccn1)c1cc2cc([N+](=O)[O-])ccc2s1	14	45	3	-3	1	·	·	·
O=C1N=c2ccccc2=C1c1sc(=S)n(-c2ccc(O)cc2)c1O	3	-15	-2	-7	0	2	·	·
CS(=O)(=O)N1[C@@H](C#N)[C@@H](c2ccccc2-c2ccccc2)[C@@H]1CO	·	·	·	-3	0	·	·	·
C[C@@H]1CN([C@@H](C)CO)C(=O)c2cccc(NS(=O)(=O)c3ccccc3)c2O[C@H]1CN(C)S(=O)(=O)c1cccs1	·	·	·	-2	-1	-1	·	·
CCC(=O)Nc1ccc2c(c1)C(=O)N(C)C[C@H](OC)[C@H](C)CN(C(=O)c1ccncc1)[C@H](C)CO2	·	·	·	2	0	-5	·	·
Cc1ccc2c(c1)sc[n+]2Cc1ccccc1	28	69	10*	-26	0	54*	4	7.8*
CO[C@H]1CN(C)C(=O)c2ccc(NC(C)=O)cc2OC[C@@H](C)N(C(=O)C2CC2)C[C@@H]1C	·	·	·	-1	0	-3	·	·
COc1ccc(C(=O)NNc2ccccc2)cc1	-1	5	10*	·	·	·	-1	0
Nc1nc2n[nH]nc2c(=O)[nH]1	-3	-63	14*	1	0	103*	22*	2
O=C1CC(c2cc(-c3ccccc3)no2)C1	22	74	9.7*	1	0	38	3	7.5*
C[C@H]1CN([C@@H](C)CO)C(=O)CCCn2cc(nn2)CO[C@@H]1CN(C)Cc1ccc2c(c1)OCCN2C	·	·	·	·	·	1	·	·
O=C(c1cccc([N+](=O)[O-])c1)N(c1ccccn1)c1ccccn1	·	2	8.0*	·	·	·	0	1
Cn1c2ccccc2c(=O)c2ccc(C#CC3(N)CCCCC3)cc21	24	-13	19*	-8	-1	-15	44*	19*
COCCCOc1ccnc(CS(=O)c2nc3ccccc3[nH]2)c1C (stereo not drawn)	26	24	-2	-2	0	25	·	·
CCN1CCc2c(sc(NC(=S)NC(=O)c3ccco3)c2C(N)=O)C1	-4	·	9.8*	0	0	·	0	3
O=C(c1cc2cc(Br)ccc2o1)N1CCN(c2ccccc2)CC1	13	2	8.1*	1	0	21	1	5
Cc1cccc(/C(N)=N/OC(=O)c2ccoc2C)c1	19	39	8.1*	3	0	36	13*	13*
COc1ccccc1N/N=C1\COC(C)(C)CC1=O	9	76	3	6	0	39	·	·
O=C(Nc1nc2c(s1)C(=O)CCC2)c1ccccc1	·	50	8.3*	·	·	·	9.7*	12*

Assay outcomes: PubChem, several laboratories
